Assay [1] can be described thus: NCI Yeast Anticancer Drug Screen. Data for the rad50 strain (AID 155).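 Also: 0% = growth of vehicle-only cultures of the same strain.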 To be noted: S. cerevisiae rad50 strain growth inhibition, hits give high values. The method in brief:
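Growth of the mutant yeast was measured after compound exposure and referenced to vehicle-treated cultures.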

Assay [2] is described as follows: NCI Yeast Anticancer Drug Screen. Data for the mec2-1 strain (AID 157). To be noted: S. cerevisiae mec2-1 strain, hits give high values. The gist of the method:
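Readout is yeast growth inhibition, normalised to vehicle-treated controls, in the mec2-1 strain exposed to compound.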

Assay [3] is described as follows: NCI Yeast Anticancer Drug Screen. Data for the sgs1 mgt1 strain (AID 161).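 Also: 0% = growth of cultures given vehicle only.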 As to conditions: S. cerevisiae sgs1 mgt1 strain, hits give high values. The method in brief:
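Yeast cells carrying a defined DNA-repair defect were exposed to test compounds. Growth inhibition was measured relative to vehicle-treated controls.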

The nature of assay [4]: NCI Yeast Anticancer Drug Screen. Data for the cln2 rad14 strain (AID 165).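 Also: 0% = growth equal to vehicle treated cultures.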 As to conditions: S. cerevisiae cln2 rad14 strain, hits give high values. The method in brief: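 Relative to vehicle controls, growth inhibition of compound-treated cln2 rad14 yeast was recorded.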
Assay [5] in a line: NCI Yeast Anticancer Drug Screen. Data for the bub3 strain (AID 167). As to conditions: S. cerevisiae bub3 mutant strain, hits give high values. The gist of the method:
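Whole-cell yeast assay. The mutant strain was incubated with compounds, and growth inhibition was determined by comparison with vehicle-treated cells.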

Assay [6] in a line: NCI Yeast Anticancer Drug Screen. Data for the mlh1 rad18 strain (AID 175). To be noted: S. cerevisiae mlh1 rad18 strain growth inhibition, hits give high values. The gist of the method:
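Test agents were incubated with a yeast strain of defined genotype (DNA damage repair defect). Inhibition of growth was derived by comparison with vehicle-exposed cultures.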

[7] abbreviates: at 5.0 µM (retest, dose inferred, filed as 0.5).
Setting [8] is: at 50.0 µM (retest, dose inferred, filed as 5.0).

About 79,000 compounds went through this panel and 15% of them were active in at least one assay; those are over-represented in the sample as a whole. Unmarked numbers belong to inactive results. Calls of active or inactive are those of the source. Rule as the data show it: active = growth inhibition above about 70%; inactive = the rest.

As for `O=C1C(Cl)=C(NCCC2CCCN3CCCCC23)C(=O)c2ccccc21` (configuration not stated), the growth inhibition in assay [1] (setting [7]) was 13%; in assay [1] (setting [8]), 48%; in assay [1] (at 50.0 µM) it was 65.3%; in assay [2] (setting [7]), -8%; in assay [2] (setting [8]), 54%; in assay [2] (at 50.0 µM) it was 53.4%. Moreover, the growth inhibition in assay [3] (setting [7]) is 10%; in assay [3] (setting [8]), 55%; in assay [3] (at 50.0 µM), 79.5% (active); in assay [4] (setting [7]), 2%; in assay [4] (setting [8]), 37%; in assay [4] (at 50.0 µM) it was 63.7%. The growth inhibition in assay [5] (setting [7]) was 2%; in assay [5] (setting [8]) it was 51%; in assay [5] (at 50.0 µM), 26.1%; in assay [6] (setting [7]), 6%; in assay [6] (setting [8]), 27%; in assay [6] (at 50.0 µM), 70.8% (active).
With `CC(=O)O[C@@H]1c2c(c3c(=O)c4cccc(O)c4c(=O)c=3c2=[N+]=[N-])[C@H](OC(C)=O)[C@@H](OC(C)=O)[C@]1(C)O`, the growth inhibition in assay [1] (setting [7]) was 99% (active); in assay [1] (setting [8]), 99% (active); in assay [1] (at 50.0 µM), 92% (active); in assay [2] (setting [7]), 99% (active); in assay [2] (setting [8]) it was 99% (active); in assay [2] (at 50.0 µM) it was 93.7% (active). In addition, the growth inhibition in assay [3] (setting [7]) was 99% (active); in assay [3] (setting [8]), 99% (active); in assay [3] (at 50.0 µM), 93% (active); in assay [4] (setting [7]), 99% (active); in assay [4] (setting [8]), 99% (active); in assay [4] (at 50.0 µM), 91.3% (active). For the same molecule, the growth inhibition is 98% (active) in assay [5] (setting [7]); 99% (active) in assay [5] (setting [8]); 91.4% (active) in assay [5] (at 50.0 µM); 99% (active) in assay [6] (setting [7]); 99% (active) in assay [6] (setting [8]); 91.6% (active) in assay [6] (at 50.0 µM).
For the molecule `CCOC(=O)C1=C(C)NC(C)=C(C(=O)OCC)C1c1ccnc2ccccc12`, the growth inhibition in assay [1] (setting [7]) is 10%; in assay [1] (setting [8]), 94% (active); in assay [1] (at 50.0 µM), 63.8%; in assay [2] (setting [7]), 7%; in assay [2] (setting [8]) it was 97% (active); in assay [2] (at 50.0 µM), 54.4%. The growth inhibition in assay [3] (setting [7]) was -26%; in assay [3] (setting [8]) it was 96% (active); in assay [3] (at 50.0 µM), 55%; in assay [4] (setting [7]), -8%; in assay [4] (setting [8]), 93% (active); in assay [4] (at 50.0 µM), 63.8%. Further, the growth inhibition in assay [5] (setting [7]) was 10%; in assay [5] (setting [8]) it was 93% (active); in assay [5] (at 50.0 µM), 98% (active); in assay [6] (setting [7]), 10%; in assay [6] (setting [8]) it was 96% (active); in assay [6] (at 50.0 µM) it was 55.9%.
Turning to `O=C(CCN1CCN(c2cccc(Cl)c2)CC1)N1CCc2c([nH]c3ccccc23)C1c1cccnc1` (configuration not stated), the growth inhibition was 17% in assay [1] (setting [7]); 17% in assay [1] (setting [8]); 90.4% (active) in assay [1] (at 50.0 µM); 10% in assay [2] (setting [7]); 10% in assay [2] (setting [8]); 92% (active) in assay [2] (at 50.0 µM). Also, the growth inhibition in assay [3] (setting [7]) was 8%; in assay [3] (setting [8]), 8%; in assay [3] (at 50.0 µM) it was 90.4% (active); in assay [4] (setting [7]), 9%; in assay [4] (setting [8]), 9%; in assay [4] (at 50.0 µM), 92% (active). For the same molecule, the growth inhibition in assay [5] (setting [7]) was 8%; in assay [5] (setting [8]), 8%; in assay [5] (at 50.0 µM) it was 91.3% (active); in assay [6] (setting [7]), 23%; in assay [6] (setting [8]), 23%; in assay [6] (at 50.0 µM) it was 89.7% (active).
Take `CCCCN(CCCC)CCNc1ccc(NS(=O)(=O)c2ccccc2)c2sc3ccccc3c(=O)c12`: the growth inhibition in assay [1] (setting [7]) was 43%; in assay [1] (setting [8]), 96% (active); in assay [1] (at 50.0 µM), 96.8% (active); in assay [2] (setting [7]), 21%; in assay [2] (setting [8]) it was 95% (active); in assay [2] (at 50.0 µM), 97.8% (active). The growth inhibition in assay [3] (setting [7]) is 54%; in assay [3] (setting [8]) it was 96% (active); in assay [3] (at 50.0 µM), 98.2% (active); in assay [4] (setting [7]), 31%; in assay [4] (setting [8]), 96% (active); in assay [4] (at 50.0 µM), 93.3% (active). Moreover, the growth inhibition in assay [5] (setting [7]) is 32%; in assay [5] (setting [8]), 94% (active); in assay [5] (at 50.0 µM) it was 96.4% (active); in assay [6] (setting [7]), 96% (active); in assay [6] (setting [8]), 94% (active); in assay [6] (at 50.0 µM) it was 95.3% (active).
In the case of `C=C(C)C1(C(=O)OCC(Cl)(Cl)Cl)NC(=O)C(NC(=O)COc2ccccc2)=CO1` (configuration not stated), the growth inhibition in assay [1] (setting [7]) is 26%; in assay [1] (setting [8]), 66%; in assay [1] (at 50.0 µM) it was 94.8% (active); in assay [2] (setting [7]), 4%; in assay [2] (setting [8]), 68%; in assay [2] (at 50.0 µM) it was 86.8% (active). Moreover, the growth inhibition in assay [3] (setting [7]) was 8%; in assay [3] (setting [8]), 56%; in assay [3] (at 50.0 µM), 94.5% (active); in assay [4] (setting [7]) it was 6%; in assay [4] (setting [8]) it was 31%; in assay [4] (at 50.0 µM), 61.1%. For the same molecule, the growth inhibition in assay [5] (setting [7]) is 3%; in assay [5] (setting [8]), 44%; in assay [5] (at 50.0 µM), 85% (active); in assay [6] (setting [7]), 3%; in assay [6] (setting [8]), 51%; in assay [6] (at 50.0 µM), 93% (active).
As to `N=C1c2ccccc2-c2ccccc21`, the growth inhibition in assay [1] (setting [7]) is 49%; in assay [1] (setting [8]), 49%; in assay [1] (at 50.0 µM), 66%; in assay [2] (setting [7]) it was 22%; in assay [2] (setting [8]) it was 17%; in assay [2] (at 50.0 µM), 37.2%. The growth inhibition in assay [3] (setting [7]) was 10%; in assay [3] (setting [8]), 11%; in assay [3] (at 50.0 µM), 40.2%; in assay [4] (setting [7]) it was 12%; in assay [4] (setting [8]), 3%; in assay [4] (at 50.0 µM) it was 12.1%. Further, the growth inhibition in assay [5] (setting [7]) is 19%; in assay [5] (setting [8]) it was 24%; in assay [5] (at 50.0 µM) it was 22.9%; in assay [6] (setting [7]) it was 21%; in assay [6] (setting [8]), 21%; in assay [6] (at 50.0 µM) it was 26.8%.
Consider `N#CC(=C1C=CC(=NOC(=O)Nc2ccccc2)C=C1)c1ccccc1`, for which the growth inhibition in assay [1] (setting [7]) is 18%; in assay [1] (setting [8]), 98% (active); in assay [1] (at 50.0 µM), 99% (active); in assay [2] (setting [7]), 4%; in assay [2] (setting [8]), 99% (active); in assay [2] (at 50.0 µM) it was 99.4% (active). The growth inhibition was 11% in assay [3] (setting [7]); 99% (active) in assay [3] (setting [8]); 99.5% (active) in assay [3] (at 50.0 µM); 1% in assay [4] (setting [7]); 99% (active) in assay [4] (setting [8]); 88.3% (active) in assay [4] (at 50.0 µM). Besides, the growth inhibition in assay [5] (setting [7]) was -5%; in assay [5] (setting [8]), 98% (active); in assay [5] (at 50.0 µM), 99.2% (active); in assay [6] (setting [7]), 5%; in assay [6] (setting [8]), 98% (active); in assay [6] (at 50.0 µM), 99.2% (active).
`c1ccc(C(CNCCN2CCCCCC2)C2CCCCC2)cc1` (configuration not stated): the growth inhibition in assay [1] (setting [7]) is 21%; in assay [1] (setting [8]), 12%; in assay [1] (at 50.0 µM), 82.5% (active); in assay [2] (setting [7]), 13%; in assay [2] (setting [8]), 22%; in assay [2] (at 50.0 µM), 44.6%. In addition, the growth inhibition in assay [3] (setting [7]) is 26%; in assay [3] (setting [8]), -9%; in assay [3] (at 50.0 µM), 89.8% (active); in assay [4] (setting [7]), 10%; in assay [4] (setting [8]) it was 16%; in assay [4] (at 50.0 µM), 74.7% (active). Besides, the growth inhibition in assay [5] (setting [7]) is 22%; in assay [5] (setting [8]), 20%; in assay [5] (at 50.0 µM) it was 66.5%; in assay [6] (setting [7]) it was 18%; in assay [6] (setting [8]) it was 23%; in assay [6] (at 50.0 µM), 87.2% (active).

The values above are taken from PubChem BioAssay (NCI).
